Data: PubChem BioAssay AID1465 (SRMLSC, 2008)
The campaign covered roughly 220,000 compounds. About 160 (0.073%) were called active.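 How the source made its calls: active means fold induction of absorbance versus untreated yeast above a set limit, then at least 30% activation at any dose in follow-up; inconclusive means repeats straddling the limit, or above it without dose testing; inactive means fold induction below the set limit.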 Only a sample is shown. Results with a measured potency or affinity are listed apart.

Test: mitochondrial function rescue without frataxin homolog – Friedreich's ataxia, plus single-dose screen, dose response (AID 1465)
Conditions: S. cerevisiae Yfh1-off respiration, WST-1 reduction, 72 h; at 50 µM; stronger effect = higher value
With `CCOC(=O)C1=C(Cc2ccc(C)cc2)C(=O)c2ccccc2C1=O` the fold induction was 1.29 (inactive). For `CCOC(=O)C1=C(Cc2ccc(Cl)cc2)C(=O)c2ccccc2C1=O`, the fold induction was 1.27 (inactive). With `CCNS(=O)(=O)c1ccc(NC(=O)Nc2ccccc2OC)cc1` the fold induction was 1.1 (inactive). In the case of `Cc1nc2c(C)cccn2c1/C(O)=C1\C(=O)C(=O)N(CCN(C)C)C1c1ccncc1` (stereo not drawn), the fold induction is reported as 1.11 (inactive). With `Oc1ccc(CN2CCCCC2)c2cccnc12` the fold induction was 0.69 (inactive). For `Oc1ccc(CN2CCN(c3ccccc3)CC2)c2cccnc12`, the fold induction was 0.91 (inactive). With `COc1ccccc1N1CCN(Cc2cc(Br)c(O)c3ncccc23)CC1` the fold induction was 0.74 (inactive). For `Oc1ccc(CN2CCN(Cc3ccccc3)CC2)c2cccnc12`, the fold induction was 1.36 (inactive). In the case of `CCOc1ccc(C(=O)NCC(=O)OCc2c(F)cccc2Cl)cc1`, the fold induction is reported as 1.18 (inactive). With `CCNC(=S)N(Cc1ccc(OC)cc1)C1CC(=O)N(c2ccc(OCC)cc2)C1=O` (stereo not drawn) the fold induction was 0.92 (inactive). With `NC(=S)Nc1ccccc1Br` the fold induction was 1 (inactive). With `Cc1ccc(/C=N/NC(=O)CN2CCN(Cc3ccccc3Cl)CC2)o1` the fold induction was 0.97 (inactive). With `N#C/C(=N\Nc1ccc(Cl)cc1)C(=O)c1ccccc1` the fold induction was 0.82 (inactive). In the case of `CCOC(=O)/C(C#N)=N/Nc1c(C)n(C)n(-c2ccccc2)c1=O`, the fold induction is reported as 1 (inactive). For `COC(=O)C(=NNc1c(C)n(C)n(-c2ccccc2)c1=O)C(=O)OC`, the fold induction was 1 (inactive). In the case of `Cc1c(N/C=C/C(=O)c2ccc(Cl)cc2)c(=O)n(-c2ccccc2)n1C`, the fold induction is reported as 1 (inactive). With `Cc1c(NN=C(C#N)C#N)c(=O)n(-c2ccccc2)n1C` the fold induction was 0.98 (inactive). In the case of `Cc1c(NC=C(C#N)C#N)c(=O)n(-c2ccccc2)n1C`, the fold induction is reported as 0.95 (inactive). With `O=C(c1cc2c(s1)CCCC2)N1CCN(S(=O)(=O)c2ccccc2C(F)(F)F)CC1` the fold induction was 0.91 (inactive). In the case of `CCC(C)/C(C)=N/NC(=O)c1cn(-c2ccccc2)nc1-c1ccccc1` (stereo not drawn), the fold induction is reported as 0.83 (inactive). In the case of `O=C(O)CC(NC(=O)Cc1ccc([N+](=O)[O-])cc1)c1ccc2c(c1)OCO2` (stereo not drawn), the fold induction is reported as 1 (inactive). In the case of `Cc1ccc(-c2cc3nc(-c4ccccc4)cc(N4CCC5(CC4)OCCO5)n3n2)cc1`, the fold induction is reported as 0.98 (inactive). In the case of `O=C(Nc1ccon1)c1cccc(C(F)(F)F)c1`, the fold induction is reported as 0.98 (inactive). For `COc1c(O)cc2c(c1O)C(=O)CC(c1ccccc1)O2` (stereo not drawn), the fold induction was 0.86 (inactive). In the case of `C[C@@H]1Cc2c(O)c(O)cc(O)c2C(=O)O1`, the fold induction is reported as 1.07 (inactive). For `Cc1cc2cc(C(c3nnnn3Cc3ccco3)N3CCCCC3)c(=O)[nH]c2cc1C` (stereo not drawn), the fold induction was 0.99 (inactive). For `COc1ccc(OC)c(N2C(=O)CC(Cc3ccc(C)cc3)C2=O)c1` (stereo not drawn), the fold induction was 0.84 (inactive). With `N#C/C(C(=O)N1CCCCC1)=C1\Nc2ccccc2S1` the fold induction was 0.81 (inactive). With `COC1=C(c2ccccc2)C(=O)c2ccccc2C1=O` the fold induction was 1.01 (inactive). For `CC(=O)C1=C(c2ccc(Br)cc2)C(=O)c2ccccc2C1=O`, the fold induction was 0.86 (inactive). In the case of `COc1ccc(C/C(O)=C(\C#N)c2nc3ccccc3[nH]2)cc1OC`, the fold induction is reported as 1.12 (inactive). In the case of `O=C(CC1(O)C(=O)Nc2ccccc21)c1ccc(-n2cnnn2)cc1` (stereo not drawn), the fold induction is reported as 1.11 (inactive). With `CC1CCCC(NC(=O)c2ccc3c(=O)n(CC4CCCO4)c(=O)[nH]c3c2)C1C` (stereo not drawn) the fold induction was 1.02 (inactive). With `CCOC(=O)/C(=C/C=C1\Sc2ccccc2N1CC)C(C)=O` the fold induction was 0.99 (inactive). For `CCC(=O)/C=C1/Sc2ccccc2N1CC`, the fold induction was 0.79 (inactive). For `COC(=O)c1ccccc1NC(=O)Cn1ccnc1`, the fold induction was 1.02 (inactive). For `CCCC(=O)NC(c1ccco1)c1c(O)ccc2ccccc12` (stereo not drawn), the fold induction was 0.99 (inactive). For `CCC(=O)NC(c1cccs1)c1ccc2cccnc2c1O` (stereo not drawn), the fold induction was 0.88 (inactive). In the case of `CC(C)CC(=O)NC(c1cccs1)c1ccc2cccnc2c1O` (stereo not drawn), the fold induction is reported as 0.99 (inactive). For `CCCC(=O)NC(c1ccco1)c1cc(Cl)c2cccnc2c1O` (stereo not drawn), the fold induction was 0.7 (inactive). In the case of `O=[N+]([O-])c1ccc(O)c2ncccc12`, the fold induction is reported as 1.17 (inactive). With `CC(=O)NC(c1ccco1)c1ccc2cccnc2c1O` (stereo not drawn) the fold induction was 0.91 (inactive). In the case of `O=C1CNC(=O)N1CC(=O)N1CCCc2ccccc21`, the fold induction is reported as 1.04 (inactive). With `COc1ccc(C)cc1S(=O)(=O)Nc1cc(Cl)ccc1Cl` the fold induction was 0.94 (inactive). In the case of `OC(COc1ccc2ccccc2c1)CN1CCN(c2ccc(F)cc2)CC1` (stereo not drawn), the fold induction is reported as 0.93 (inactive). With `COc1ccc(/C=C2\Sc3ccc(C(=O)NCc4cccnc4)cc3N(C)C2=O)cc1OC` the fold induction was 1.1 (inactive). For `c1csc(-c2nnc(N3CCOCC3)c3ccccc23)c1`, the fold induction was 1.39 (inactive). With `Cc1c(Nc2ccc(C=O)cc2)c(=O)n(-c2ccccc2)n1C` the fold induction was 1.09 (inactive). With `Clc1ccc(-c2n[nH]c3c2CCC3)cc1Cl` the fold induction was 0.777 (inactive). With `CCC(=O)NNc1ncnc2c1cnn2C` the fold induction was 1.06 (inactive). For `CCOc1ccc(Oc2ccc(S(=O)(=O)N3CCOCC3)cc2N)cc1`, the fold induction was 1.12 (inactive). In the case of `CCc1nnc(NC(=O)CCC(=O)N2CCN(CCOc3ccc(C)cc3)CC2)s1`, the fold induction is reported as 0.907 (inactive). In the case of `COc1ccc(NC(=S)NNc2ccc([N+](=O)[O-])cc2S(=O)(=O)Nc2ccc(C)cc2C)cc1`, the fold induction is reported as 1.25 (inactive). In the case of `Cc1ccc(NC(=S)NNc2ccc([N+](=O)[O-])cc2S(=O)(=O)Nc2ccccc2C(=O)O)cc1C`, the fold induction is reported as 1.09 (inactive). With `O=C(O)CCc1nn2c3ccccc3nc2n(CCN2CCCCC2)c1=O` the fold induction was 1.09 (inactive). For `COc1cc2c(cc1NC(=O)C(C)OC(=O)/C=C/c1ccc(OC(F)F)cc1)oc1ccccc12` (stereo not drawn), the fold induction was 1.12 (inactive). In the case of `COc1ccc(/C=N/NC(=O)c2cc(C)n(-c3ccccc3)c2C)cc1OC`, the fold induction is reported as 0.99 (inactive). For `Cc1cc(/C=N/NC(=O)c2ccccc2F)c(C)n1-c1ccccc1`, the fold induction was 1.02 (inactive). In the case of `Cc1ccc(CCCOC(=O)C[N+]2(C)CCOCC2)cc1`, the fold induction is reported as 1.14 (inactive). For `Cc1c(S(=O)(=O)N2CCN(C(c3ccccc3)c3ccccc3)CC2)c(=O)n(C)c(=O)n1C`, the fold induction was 1.25 (inactive). With `CN1/C(=C\C=O)C(C)(C)c2ccccc21` the fold induction was 1.07 (inactive). With `CN1/C(=C\C=C2/SC(=S)NC2=O)C(C)(C)c2ccccc21` the fold induction was 1.04 (inactive). In the case of `CC(C)n1c(SCC(=O)c2ccc3c(c2)OCCO3)nc2c1c(=O)n(C)c(=O)n2C`, the fold induction is reported as 1.06 (inactive). For `O=[N+]([O-])c1cccc(/C=N/Nc2nc(NCc3ccccc3)nc(N3CCOCC3)n2)c1`, the fold induction was 1.03 (inactive). For `O=[N+]([O-])c1ccc(/C=N/Nc2nc(NCc3ccccc3)nc(N3CCOCC3)n2)cc1`, the fold induction was 1.08 (inactive). With `CCCCN1C(=O)C2C(c3ccc(OC)cc3O)NC(CC(C)C)(C(=O)O)C2C1=O` (stereo not drawn) the fold induction was 0.99 (inactive). In the case of `CCCC(=O)NC(c1ccc(OC)c(OC)c1)c1cc(Cl)c2cccnc2c1O` (stereo not drawn), the fold induction is reported as 1.13 (inactive). In the case of `COc1ccc(C(NC(=O)c2cccnc2)c2cc(Cl)c3cccnc3c2O)cc1OC` (stereo not drawn), the fold induction is reported as 0.98 (inactive). In the case of `CCCC(=O)NC(c1ccc(OC)cc1)c1ccc2cccnc2c1O` (stereo not drawn), the fold induction is reported as 0.96 (inactive). With `CCCC(=O)NC(c1ccc2c(c1)OCO2)c1cc(Cl)c2cccnc2c1O` (stereo not drawn) the fold induction was 1.12 (inactive). With `O=C(CS(=O)(=O)c1c[nH]c2ccccc12)N1CCCCCC1` the fold induction was 1.02 (inactive). In the case of `CC(=NC1CC1)c1c(-c2ccccc2)[nH]n(-c2nc3ccccc3s2)c1=O`, the fold induction is reported as 0.93 (inactive). With `CCCc1cc(=O)n(-c2nc3ccccc3s2)[nH]1` the fold induction was 1 (inactive). In the case of `Cc1ccc(S(=O)(=O)NCC(=O)OCc2ccccc2)cc1`, the fold induction is reported as 0.97 (inactive). For `COc1ccc(CN2C(=O)[C@H]3Cc4c([nH]c5ccccc45)C(C)(C)N3C2=O)cc1`, the fold induction was 0.81 (inactive). For `CC(C)C(=O)NC(c1ccccc1)c1cc([N+](=O)[O-])c2cccnc2c1O` (stereo not drawn), the fold induction was 0.98 (inactive). With `CCC(=O)NC(/C=C/c1ccccc1)c1cc([N+](=O)[O-])c2cccnc2c1O` (stereo not drawn) the fold induction was 1.36 (inactive). With `O=[N+]([O-])c1cc(Cl)c(O)c2ncccc12` the fold induction was 1.15 (inactive). For `O=[N+]([O-])c1cc(Cl)c2cccnc2c1O`, the fold induction was 0.89 (inactive). In the case of `O=C(NNC(=O)c1cccnc1)Nc1cccc(Cl)c1Cl`, the fold induction is reported as 0.89 (inactive). In the case of `Cc1cnccc1CN(C)Cc1nc(Cc2ccccc2Cl)no1`, the fold induction is reported as 0.85 (inactive). In the case of `CCC1(C(=O)O)NC(c2cccc(OC)c2O)C2C(=O)N(c3ccccc3)C(=O)C21` (stereo not drawn), the fold induction is reported as 1.01 (inactive). With `Cc1cc(C)n2nc(-c3sccc3-n3c(C)ccc3C)cc2n1` the fold induction was 1.01 (inactive). For `COc1ccc(CN2C3CCCC2CC(NC(=O)Nc2cccc(C)c2)C3)cc1` (stereo not drawn), the fold induction was 0.96 (inactive). For `Cc1oc2c(c1C(=O)O)C(=O)c1ccccc1C2=O`, the fold induction was 1.01 (inactive). In the case of `Cc1ccc(C(=O)c2c(C)oc3c2C(=O)C(=O)c2ccccc2-3)cc1`, the fold induction is reported as 1.18 (inactive). In the case of `C=CCn1c(C)cc(C(=O)COc2ncnc3sccc23)c1C`, the fold induction is reported as 0.88 (inactive). In the case of `COc1ccccc1N(CN1C(=O)c2ccccc2C1=O)C(=O)c1cccc(C)c1`, the fold induction is reported as 0.82 (inactive). For `O=C(CCCn1nnc2ccccc2c1=O)N[C@H](C(=O)O)c1ccccc1`, the fold induction was 1.02 (inactive). With `O=C(O)c1cccc(NC(=S)N/N=C/c2cccnc2)c1` the fold induction was 0.98 (inactive). For `O=C(O)c1cccc(NC(=S)N/N=C/c2cccc(O)c2)c1`, the fold induction was 1.03 (inactive). In the case of `COc1c(Cl)cc(Cl)cc1C(=O)n1nc(C)cc1C`, the fold induction is reported as 0.88 (inactive). With `CCOC(=O)c1ccc(NNC(=O)CC)c([N+](=O)[O-])c1` the fold induction was 1.03 (inactive). In the case of `CNc1nc2c(c(=O)[nH]c(=O)n2C)n1CCOC`, the fold induction is reported as 1.02 (inactive). For `O=C1NC(=O)/C(=C/c2ccc(N3CCOCC3)o2)N1`, the fold induction was 1.01 (inactive). In the case of `O=C1NC(=O)/C(=C\c2ccc(N3CCOCC3)o2)N1`, the fold induction is reported as 0.97 (inactive). With `COc1ccccc1C(CC(=O)N1CCCC1)c1ccc2c(c1)OCO2` (stereo not drawn) the fold induction was 0.99 (inactive). With `NNC(=O)CCc1c[nH]c2ccccc12` the fold induction was 0.93 (inactive).
